Drawing on the supplement of paper PMC6555819, this text covers PBM binding z-score for 40 sequences.

The assay relates to VDR:RXRa (NR concentration 270 nM, RXRa partner concentration 90 nM). Description: PBM binding z-score (relative to random genomic background probes); higher = stronger binding; sequences stand for … in GC…GCGATTGACAGCGTAGAATGAAGG
The protocol:
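Protein-binding microarray (Agilent 4x180K custom design, double-stranded 60-nt probes: 5' GC cap, 34-nt variable region, 24-nt constant primer region; full probe sequence given). Purified or IVT nuclear receptor:RXRα heterodimers (3:1 NR:RXRα, mostly 270:90 nM) or homodimers were incubated for 1 h in PBS with 2% milk and no ligand, then detected with Alexa488 antibodies. Fluorescence from o1-orientation probes (~5 replicates averaged) was converted to z-scores against 500 random hg19 background probes. Variable regions are seed direct-repeat (DR0–DR5) sites, all their single-nucleotide variants and half-site ablations.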
In turn, CGAACTAGGTCATCCAGGACAGTTAATACATTGA returned a PBM binding z-score of 4.42.

In turn, AGAATGCGGTTATACGTAGATCAGGGAAGAAAGT displayed a PBM binding z-score of -0.334.

CCGACTGGGGAATAAGGTTACCATAAGCCAGCCC showed a PBM binding z-score of 0.185.

For ATCTCTAGGTAAAGATAGTTCAGTGACTGCAAAT, the PBM binding z-score stood at 1.05.

For ATCTCTAGCTAAGACTCAGTTCAGTGAAGAACGC, the PBM binding z-score was 0.552.

ATCTCTAGGTAAAGTTCGGTGAAAGATCGATAGA had a PBM binding z-score of 0.603.

The sequence ACTAGTTGGTCTGCTGAGGTCACACACAATTCGG had a PBM binding z-score of 3.54.

TCTCGGAAGACACGAAGGTCAGAGCTTTCCAGAG: the PBM binding z-score was found to be 1.08.

TCATATAGGTAAAAGTGAAAGTCGAACGATATGA yielded a PBM binding z-score of 0.265.

On to ATATGTAGGTTAAGGGTCCTTCAGGTTGGTTCGC, for which the PBM binding z-score was 1.67.

In turn, CGTAAAAGTTCAAGGTAACGTAACAGAAAGCAGC displayed a PBM binding z-score of 3.38.

For the sequence GCATATAGGTACTACAAGGTGAAAGTCCGATTGT, the PBM binding z-score is 0.143.

With ATCTCTAGGTAAGACTCAGTTCATTGAAGAACGC, the PBM binding z-score came out at 2.42.

As to ATATGTAGGTTACTTCCGGGTCATTCAGGCTATG, the PBM binding z-score stood at 3.93.

For the sequence CCAGACAGGTGAAAGGTAACTCATTCTGGTACGC, the PBM binding z-score turned out to be 0.817.

Take GATACAGGGTTAAGGCCAGAGTACGCGTATTGAT: the PBM binding z-score turned out to be 1.05.

ATCTCTAGGTATCCAAGTTCAGTGAATGCCGAAC yielded a PBM binding z-score of 2.38.

In the case of GATAGAGGGTCAAGGCCAGAGTACGCGTATTGAT, the PBM binding z-score stood at 3.37.

The sequence ATCTCTAGGTAAGACTCAGTTAAGTGAAGAACGC displayed a PBM binding z-score of 0.511.

Take TCTTGTAGATCAGCAGGGTAAGAAAGCTGGCCAA: the PBM binding z-score worked out at 0.195.

TCATCTAGGTAATACAGGTGAAAGTCGGCATCTA: the PBM binding z-score amounted to 0.916.

Sequence CCGACAGGGGCAGAAAGGTTACCATACCATCCGG registered a PBM binding z-score of 1.75.

Consider TATACAGAGTCAAAGGCCAGAGTACGAATGTCGA, for which the PBM binding z-score was 0.241.

Consider TCTGCTAGGTCAACGATGGTCAGATAATCTGCTA, for which the PBM binding z-score worked out at 1.78.

CCAGCTAGGTCAATGGTCAGCTAAAGCAGCTCGC showed a PBM binding z-score of 1.

For the sequence ATCGAAAGATCGAAGGTGAGTATACCCACCCGAA, the PBM binding z-score worked out at 0.0219.

In the case of CCTCGGAGGACAGAAGGTCAGAGCGGTCCGCTTT, the PBM binding z-score came out at 1.83.

Regarding CCTTACGGGTCACTGACTGGTTATAGCATTTGGA, the PBM binding z-score turned out to be 3.11.

With TCAGACAGGTGAAGGTAGCTCAGGTACGCAGTCG, the PBM binding z-score was 0.353.

On to CCTAGCAGGCCAATCTGGGTCACTGAAGGCTTGA, for which the PBM binding z-score was determined as 0.552.

For GCTGCTAGCTCAGGTTGGTCAGCTAACGGGTACG, the PBM binding z-score was -0.71.

On to ATCTTTAGGTAACCAAGTTCAGTGAATGCCGAAC, for which the PBM binding z-score turned out to be 4.36.

Sequence TCTGCTAGGTCAACGATGGCCAGCTAATCTGCTA gave a PBM binding z-score of 1.13.

Sequence AATATAGGGTCACTAGGCCAGAGTAGGTACGAAT registered a PBM binding z-score of 4.06.

TTACCACGGTGAAGGTCGTTGATCCCTCTGTAGA: the PBM binding z-score amounted to 0.957.

Consider TCAGACAGGTGAAGGTAAGTCAGGTACGCAGTCG, for which the PBM binding z-score was found to be 0.301.

For TCTTATAGGTAATACAGGTGAAAGTCGGCATCTA, the PBM binding z-score came out at 1.36.

Consider CGAACTAGGTCAGAACAGGACAGCGAAGGATGAT, for which the PBM binding z-score is 0.817.

The sequence AGTCAAAGTACAGGACGAGGTAACGTAAAGCACG had a PBM binding z-score of -0.143.

For CCTACTGGGCCAAAGGTCATTGCTTCCAATGCTC, the PBM binding z-score was found to be 4.47.
